Most compounds without a hit are left out; they make up all but 3.1% or so of the library.
GDH-TPI inh = inhibits GDH-TPI coupling enzymes, artifact for Mtb FBA screen. AID 588335. inhibition, % at 4.8 µM. GDH-TPI coupled enzyme counterscreen, NADH absorbance. 360,000 tested, 1.2% active; in the data active = inhibition above about 30%
FadD28 FP inh = M. tuberculosis FadD28 bisubstrate binding inhibition | FadD28 bisubstrate probe binding, fluorescence polarization | inhibition, % at 12.5 µM | 360,000 tested, 0.22% active; in the data active = inhibition above about 8.5%, passing the limit was not always enough
Mtb FBA inh = inhibits M. tuberculosis FBA enzyme. P9WQA3. 360,000 tested, 2.3% active. AID 588726. inhibition, % at 1 µM. purified M. tuberculosis FBA, fluorescence read-out; in the data active = inhibition above about 27%
Target sequence (P9WQA3 whole entry, looked up): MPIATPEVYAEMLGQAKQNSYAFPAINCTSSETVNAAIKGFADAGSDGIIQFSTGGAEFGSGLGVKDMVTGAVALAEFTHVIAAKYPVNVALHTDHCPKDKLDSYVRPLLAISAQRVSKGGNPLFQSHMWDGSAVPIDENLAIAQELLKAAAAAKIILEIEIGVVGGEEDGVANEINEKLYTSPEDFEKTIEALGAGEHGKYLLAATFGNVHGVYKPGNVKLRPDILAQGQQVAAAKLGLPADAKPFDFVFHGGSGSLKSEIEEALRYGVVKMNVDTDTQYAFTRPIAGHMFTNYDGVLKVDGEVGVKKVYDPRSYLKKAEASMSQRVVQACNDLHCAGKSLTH
Mtb BioA inh = blocks M. tuberculosis BioA enzyme activity | 360,000 tested, 0.096% active | inhibition, % at 9.99 µM | purified M. tuberculosis BioA enzyme, plate reader; in the data active = inhibition above about 40%
3CLpro inhibitor = SARS-CoV 3CLpro protease inhibition; inhibition, % at 6 µM; recombinant SARS-CoV 3CLpro, quenched FRET peptide cleavage; P0C6X7; 290,000 tested, 0.14% active; in the data active = inhibition above about 12%
Hits are given with their value; i = inactive; nt = no result given; + = active, no number.

SMILES | GDH-TPI inh | FadD28 FP inh | Mtb FBA inh | Mtb BioA inh | 3CLpro inhibitor
COc1ccc2c(c1)c1ncn(Cc3ccco3)c(=O)c1n2C | i | i | 129 | nt | i
C[C@H]1CN([C@@H](C)CO)C(=O)c2cc(C3=CCCCC3)cnc2O[C@@H]1CN(C)C(=O)c1ccncc1 | nt | nt | nt | i | nt
Cn1cnnc1SCc1ccc(C(=O)N=Nc2c(O)n(C)c3ccccc23)cc1 | 33 | i | i | i | i
COc1ccc(-c2cc(C(F)(F)F)nc(S(C)(=O)=O)n2)cc1 | 39 | i | i | nt | i
O=c1[nH]c(=S)n(Cc2ccc(F)cc2)c(O)c1C=NCc1cccnc1 | 35 | i | i | i | i
Cc1c(C(=O)/C=C/N(C)C)nnn1-c1ccc(Cl)c(Cl)c1 | 42 | i | i | nt | i
Cc1ccc(-c2cc(C(=O)N3CCOCC3)c3ccccc3n2)o1 | i | i | 120 | nt | nt
O=C(C[C@H]1C[C@H]2c3cc(NS(=O)(=O)c4ccc(F)cc4)ccc3O[C@H]2[C@H](CO)O1)N1CCc2ccccc2C1 | nt | nt | nt | i | nt
C/C=C/c1cnc2c(c1)C(=O)N([C@@H](C)CO)C[C@H](C)[C@H](CN(C)S(=O)(=O)c1ccccc1)O2 | nt | nt | nt | i | nt
Cc1ccc(S(=O)(=O)C(C#N)c2nc3ccccc3nc2OCCO)cc1 (configuration not stated) | i | i | i | nt | i
Cc1c(C)c2c(OCC(=O)N[C@@H](CC(C)C)C(=O)O)cc3c(c2oc1=O)CCC(C)(C)O3 | i | i | + | i | i
S=c1[nH]nc(C2CCCCC2)n1/N=C/c1cccc(Br)c1 | i | i | i | i | i
O=C(O)c1cccc([N+](=O)[O-])c1C(=O)Nc1ccc2ccccc2c1 | i | i | i | i | i
O=C(NCc1cccc(F)c1)[C@@H]1[C@@H](CO)[C@@H]2Cn3c(ccc(-c4ccccc4)c3=O)[C@H]1N2CC1CC1 | nt | nt | nt | i | nt
Cc1noc(C)c1S(=O)(=O)Nc1cccc2c1O[C@H](CN(C)C(=O)Nc1ccc3c(c1)OCO3)[C@H](C)CN([C@@H](C)CO)C2=O | nt | nt | nt | i | nt
COc1ccc2nc(-c3ccccc3)cc(C(=O)N3CCC3)c2c1 | i | i | 149 | i | nt
CCOc1ccc(CCN2C(=S)N([C@@H](CC(C)C)CN3CCCC3CN3C(=S)NC[C@@H]3Cc3ccc(O)cc3)C[C@@H]2Cc2ccccc2)cc1 (some centres not stated) | 38 | i | i | i | nt
CNC[C@@H]1Oc2ccc(NS(=O)(=O)c3cccs3)cc2C(=O)N([C@@H](C)CO)C[C@@H]1C | nt | nt | nt | i | nt
COCC#Cc1cnc2c(c1)C(=O)N([C@H](C)CO)C[C@H](C)[C@@H](CN(C)C(=O)Cc1cccnc1)O2 | nt | nt | nt | i | nt
O=C(CN(C(=O)c1csnn1)c1ccccc1F)NCc1ccccc1 | i | i | i | i | i
COc1cccc(C(=O)OCC(=O)NC(=O)NC2CCCC2)c1O | i | 11.9 | i | nt | i
CCNC(=O)[C@@H]1[C@@H](CO)[C@@H]2Cn3c(ccc(C4=CCCC4)c3=O)[C@H]1N2Cc1cccnc1 | nt | nt | nt | i | nt
CCOc1cc(/C=N/N=C2/NC(=O)C(CC(=O)O)S2)ccc1OS(=O)(=O)c1ccc(C)cc1 (configuration not stated) | i | i | i | nt | i
COc1ccc(CNC(=O)CN(Cc2ccccc2)S(=O)(=O)c2ccc(Cl)cc2)cc1 | i | i | i | i | i
C/C=C/c1cnc2c(c1)C(=O)N([C@@H](C)CO)C[C@@H](C)[C@H](CN(C)C(=O)Cc1ccccc1)O2 | nt | nt | nt | i | nt
SMILES | GDH-TPI inh | FadD28 FP inh | Mtb FBA inh | Mtb BioA inh | 3CLpro inhibitor
COc1cc(/C=N/n2c(C3CCCCC3)n[nH]c2=S)cc(Br)c1O | 32 | i | i | i | i
C[C@@H]1CN([C@H](C)CO)C(=O)c2cc(NS(C)(=O)=O)ccc2O[C@@H]1CN(C)S(=O)(=O)c1cn(C)cn1 | nt | nt | nt | i | nt
N#Cc1cc2c(=O)n3ccccc3nc2n(CC2CCCO2)c1=N (configuration not stated) | nt | nt | nt | nt | i
COc1ccc2nc(-c3ccc(N)cc3)[nH]c2c1 | i | i | + | i | i
O=[N+]([O-])c1cc([N+](=O)[O-])c(N2CCOCC2)cc1NCc1ccccc1 | 31 | i | i | i | i
CCCCC(CC)COCCCN=Cc1c(O)[nH]c(=S)[nH]c1=O (configuration not stated) | 39 | i | i | i | i
O=C(Nc1ccccn1)c1ccc(Br)c(S(=O)(=O)N2CCCC2)c1 | i | i | i | i | i
CC(=O)N(C)C[C@H]1Oc2cc(C#CC(C)(C)O)ccc2S(=O)(=O)N([C@@H](C)CO)C[C@@H]1C | nt | nt | nt | i | nt
Cc1c(C(=O)/C=C/N(C)C)nnn1-c1ccc(Cl)cc1Cl | 33 | i | i | nt | i
Cc1cc(Nc2nc3ccccc3[nH]c2=O)n(-c2ccccc2)n1 | 43 | i | i | i | i
Cc1cc(OCC(=O)NCC(O)c2ccccc2)c2c3c(c(=O)oc2c1)CCCC3 (configuration not stated) | i | i | i | i | i
COc1ccc(Nc2oc(-c3ccc(F)cc3)nc2C#N)cc1 | i | i | i | i | i
N#C/C(=C\c1ccc(OCC(N)=O)cc1)C(=O)NC1CC1 | 45 | i | i | i | i
CCOCCCNC(=O)/C(C#N)=C/c1ccc([N+](=O)[O-])o1 | 46 | i | i | i | i
CCCCCCSc1cc(-c2nc3cc(C)ccn3c2NCCCC)ccc1OC | i | i | i | i | nt
CCOc1cc(/C=N/Nc2nc3ccccc3[nH]2)cc(Br)c1OCC(=O)N(C)C | 34 | i | i | i | i
COc1ccc(Cn2c(O)c(/C=N/NC(=O)c3ccccc3)c(=O)[nH]c2=O)cc1 | 35 | i | i | i | i
O=C(C[C@H]1C[C@@H]2c3cc(NC(=O)C4CCC4)ccc3O[C@@H]2[C@@H](CO)O1)NCc1ccccc1F | nt | nt | nt | i | nt
Cc1cc(C)n2nc(-c3ccco3)nc2n1 | i | i | 124.0 | nt | i
O=c1c2c(nc3cc(-c4ccc(Br)cc4)[nH]n13)CCCC2 | i | i | i | i | i
O=C(Nc1ccc2c(c1)[C@H]1C[C@@H](CC(=O)N3CCc4ccccc4C3)O[C@@H](CO)[C@H]1O2)C1CCC1 | nt | nt | nt | i | nt
COc1ccccc1NC(=O)N1CCCCN2[C@H](CO)[C@@H](c3ccc(-c4ccccc4)cc3)[C@@H]2C1 | nt | nt | nt | i | nt
O=c1oc2c3c4c(cc2s1)CCCN4CCC3 | i | i | i | i | i
COc1cc(/C=C(\C#N)c2nc3ccccc3[nH]2)ccc1Oc1ccc([N+](=O)[O-])cn1 | 32 | i | i | i | i
COc1ccc(OC)c(/C=C(\NC(=O)c2ccccc2)C(=O)N/N=C/c2ccc(C)s2)c1 | 49 | i | i | i | i
SMILES | GDH-TPI inh | FadD28 FP inh | Mtb FBA inh | Mtb BioA inh | 3CLpro inhibitor
Cc1cc(N/N=C/c2c[nH]c3ccccc23)c2ccccc2n1 | i | i | i | i | i
CC(=NCc1ccccc1)c1ccc(O)cc1O | 33.6 | i | i | i | nt
O=C(NC1Cc2ccccc2C1)[C@@H]1[C@@H](CO)[C@@H]2Cn3c(ccc(-c4ccccc4)c3=O)[C@H]1N2 | nt | nt | nt | i | nt
CCOc1ccc(-c2cc(C)[n+](CCc3ccc(OC)c(OC)c3)c(-c3ccc(OCC)cc3)c2)cc1 | 30.7 | i | i | i | i
N#C/C(=C(/O)COC(=O)CSc1ccc2ccccc2c1)c1nc2ccccc2[nH]1 | 38 | i | i | i | i
Cc1ccsc1/C=N/N=C/c1sccc1C | 33 | i | i | i | i

Bioassay records as filed in PubChem.
